Results reported in the supplement of paper PMC6555819.

Key:
Experiment in all cases: PBM binding z-score (relative to random genomic background probes); higher = stronger binding; sequences stand for … in GC…GCGATTGACAGCGTAGAATGAAGG
[1] = system: RARb homodimer (NR concentration 270 nM)
How it was run: (§1)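 Antibodies against each partner of ligand-free nuclear receptor dimers (one per run) detected binding on custom Agilent 4×180K protein-binding microarrays after 1 h incubation. The double-stranded probes had 34-nt variable regions carrying direct-repeat seeds, single-nucleotide variants, half-site ablations and random human genomic background sequences. Binding z-scores, from regression-normalized fluorescence, use the random background probes as reference.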

[2] = system: RARg:RXRa (NR concentration 270 nM, RXRa partner concentration 90 nM)
How it was run: as §1

[3] = system: RARg homodimer (NR concentration 270 nM)
How it was run: as §1

[4] = system: RXRa DBDmut IVT, anti-RXR (DBD mutation: RXRa K156A/R161A, NR concentration 90 nM)
How it was run: as §1

[5] = system: RXRa homodimer (NR concentration 180 nM)
How it was run: as §1

[6] = system: THRa:RXRa (NR concentration 90 nM, RXRa partner concentration 90 nM)
How it was run: as §1

[7] = system: THRa homodimer (NR concentration 90 nM)
How it was run: as §1

[8] = system: VDR homodimer (NR concentration 270 nM)
How it was run: as §1

| Sequence | PBM binding z-score [1] | PBM binding z-score [2] | PBM binding z-score [3] | PBM binding z-score [4] | PBM binding z-score [5] | PBM binding z-score [6] | PBM binding z-score [7] | PBM binding z-score [8] |
| --- | --- | --- | --- | --- | --- | --- | --- | --- |
| CAGCCTATGTCAGGGCCAGTATAGGAGGAACGTT | 0.243 | 0.116 | 0.219 | -0.685 | -0.248 | -0.329 | -0.168 | -0.529 |
| ATCTCTAGGTAAGACTCAGTTTAGTGAAGAACGC | 0.134 | 0.228 | 0.235 | 0.443 | -0.191 | 0.364 | 0.619 | 0.252 |
| TAGCCTAGGTCATTCAGGGGCCAGTAAAGAAAGC | 3.38 | 6.24 | 4.69 | 1.5 | 3.27 | 3.63 | 0.491 | 1.24 |
| CCTACTGGGCAACGAAAGGTCATTGATTCAGTGA | 4.44 | 4.88 | 4 | 0.496 | 4.73 | 3.09 | 0.612 | 2.35 |
| CCTTACGGATCACTGACAGGTTATAGCATTTGGA | 0.537 | 0.614 | 0.579 | 0.744 | 0.347 | 0.372 | 0.628 | 0.612 |
| AGAATGAGGTTATTAAGAACAGGGAATTGCGGTC | 0.842 | 1.14 | 0.783 | 2.06 | 1.67 | 2.23 | 0.503 | 1.27 |
| ATCTCTAGGTAAAGTTCAGTCAAAGATCGATAGA | 2.8 | 2.17 | 2.39 | 1.6 | 1.35 | 1.46 | 0.288 | 2.11 |
